Laboratory results from PubChem BioAssay (NCATS).
Where “and” joins values, the source holds several entries; their conditions need not be identical. Equal values may be shown once. Results filed as inconclusive are left out. Calls of active or inactive are those of the source. Unless noted, calls follow the shape of the full dose curve.

Experiments:
[1] = target: Bile acid receptor (Homo sapiens) (UniProt Q96RI1); assay: qHTS assay for small molecule agonists of farnesoid X receptor signaling (AID 588527); details: HEK293T FXR-UAS-bla, beta-lactamase ratio, 16 h; activation: stronger effect = higher value; also: potency is read from the fitted curve at half-maximal effect;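 as to activation: 0% = vehicle basal and 100% = reference agonist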
Bile acid receptor (Homo sapiens), sequence (Q96RI1 whole entry, looked up): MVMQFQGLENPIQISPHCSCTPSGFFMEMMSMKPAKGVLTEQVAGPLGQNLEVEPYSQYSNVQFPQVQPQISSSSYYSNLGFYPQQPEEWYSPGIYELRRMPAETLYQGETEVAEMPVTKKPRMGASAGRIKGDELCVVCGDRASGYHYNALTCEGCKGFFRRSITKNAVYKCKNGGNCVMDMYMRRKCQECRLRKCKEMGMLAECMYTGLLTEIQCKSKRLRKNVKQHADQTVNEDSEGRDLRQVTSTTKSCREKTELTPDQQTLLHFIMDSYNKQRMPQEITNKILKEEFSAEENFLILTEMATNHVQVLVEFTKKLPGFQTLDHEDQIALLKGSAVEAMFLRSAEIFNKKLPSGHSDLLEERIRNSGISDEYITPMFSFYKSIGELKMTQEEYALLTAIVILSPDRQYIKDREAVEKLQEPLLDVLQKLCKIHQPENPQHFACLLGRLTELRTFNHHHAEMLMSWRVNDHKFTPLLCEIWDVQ
Outline: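 FXR-UAS-bla HEK293T, 10% dialyzed FBS; cpds up to 92 uM titration, 16 h 37 C; CCF4 dye 2 h RT; fluorescence. Normalized to chenodeoxycholic acid 100 uM (100%) and DMSO (0%); Hill fit gives EC50, efficacy.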

[2] = target: Glucocorticoid receptor (Homo sapiens) (UniProt P04150); assay: qHTS assay for small molecule antagonists of glucocorticoid receptor signaling (AID 588533; active = well fitted inhibition curve with a large enough effect in the signal ratio, with a control signal flat, not every such curve was filed as active; the % refers to the signal ratio;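 also: cells stimulated with 2 nM dexamethasone as agonist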; also: potency is read from the fitted curve at half-maximal effect); details: HeLa MMTV-bla, GRE beta-lactamase ratio, antagonist mode, 18 h; series mostly up to 76.8 µM
Glucocorticoid receptor (Homo sapiens), sequence (P04150 whole entry, looked up): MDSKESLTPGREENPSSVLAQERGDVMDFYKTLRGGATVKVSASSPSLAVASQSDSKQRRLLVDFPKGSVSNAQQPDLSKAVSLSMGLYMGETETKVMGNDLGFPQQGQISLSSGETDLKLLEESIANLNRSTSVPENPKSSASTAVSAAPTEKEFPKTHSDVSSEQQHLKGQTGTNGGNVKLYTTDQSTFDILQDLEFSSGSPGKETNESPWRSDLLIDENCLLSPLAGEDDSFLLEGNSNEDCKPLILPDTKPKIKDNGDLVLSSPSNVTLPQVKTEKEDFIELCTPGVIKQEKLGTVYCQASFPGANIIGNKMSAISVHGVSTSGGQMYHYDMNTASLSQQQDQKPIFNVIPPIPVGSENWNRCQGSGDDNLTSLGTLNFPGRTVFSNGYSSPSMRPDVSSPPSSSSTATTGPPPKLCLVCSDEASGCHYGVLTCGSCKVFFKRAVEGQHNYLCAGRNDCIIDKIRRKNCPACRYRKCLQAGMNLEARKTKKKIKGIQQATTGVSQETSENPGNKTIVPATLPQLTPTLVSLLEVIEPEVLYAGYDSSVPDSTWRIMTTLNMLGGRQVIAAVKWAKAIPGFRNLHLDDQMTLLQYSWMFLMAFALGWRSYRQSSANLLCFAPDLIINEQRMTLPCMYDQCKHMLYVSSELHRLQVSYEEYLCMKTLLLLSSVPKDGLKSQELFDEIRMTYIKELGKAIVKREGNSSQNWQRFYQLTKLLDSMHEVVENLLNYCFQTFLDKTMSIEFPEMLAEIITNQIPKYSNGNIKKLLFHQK
Outline: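 Antagonist-mode qHTS: compound titrations added to GRE-bla HeLa cells, then dexamethasone 2 nM final; 18 h, 37 C. CCF4 FRET fluorescence normalized to dexamethasone and DMSO; IC50 from Hill fit.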

[3] = target: Peroxisome proliferator-activated receptor delta (Homo sapiens) (UniProt Q03181); assay: qHTS assay for small molecule agonists of peroxisome proliferator-activated receptor delta signaling (AID 588534); details: HEK293T PPARdelta-UAS-bla, beta-lactamase ratio, 18 h; series mostly up to 76.7 µM; also: potency is read from the fitted curve at half-maximal effect;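 as to activation: 0% = DMSO basal wells and 100% = positive control agonist at 10 µM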
Peroxisome proliferator-activated receptor delta (Homo sapiens), sequence (Q03181 whole entry, looked up): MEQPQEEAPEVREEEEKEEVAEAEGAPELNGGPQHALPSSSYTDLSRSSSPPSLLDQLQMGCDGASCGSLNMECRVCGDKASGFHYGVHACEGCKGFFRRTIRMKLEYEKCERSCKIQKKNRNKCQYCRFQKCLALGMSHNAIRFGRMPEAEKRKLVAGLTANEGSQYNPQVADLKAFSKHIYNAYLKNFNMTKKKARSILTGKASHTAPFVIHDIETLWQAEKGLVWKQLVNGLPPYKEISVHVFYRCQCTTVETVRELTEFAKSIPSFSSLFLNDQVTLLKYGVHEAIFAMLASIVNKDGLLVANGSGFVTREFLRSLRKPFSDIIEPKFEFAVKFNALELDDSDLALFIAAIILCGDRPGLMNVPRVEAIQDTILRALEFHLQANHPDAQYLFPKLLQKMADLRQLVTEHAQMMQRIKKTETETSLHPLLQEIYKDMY
Outline: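 Reporter cells were plated and held 5 hrs at 37 C before compounds were added. After 18 hrs at 37 C, CCF4 dye was loaded for 2 hrs at RT and fluorescence measured.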

[4] = Tertiary RLuc qRT-PCR qHTS assay for Zika virus inhibitors (AID 1347169; active = well fitted curve in the direction sought with a large enough effect; an effect the other way counts as inactive or inconclusive; also: nearly all actives have a fitted effect of over 55% in size; also: potency is read from the fitted curve at half-maximal effect); details: infected Vero cells, reporter luminescence, 48-72 h; series mostly up to 45.9 µM
Outline: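 Vero, 1,000 cells/well, o/n 37 C; cpd pinned in DMSO; ZIKV-RLuc Cambodian, MOI 1-2, 48-72 h 37 C; live-cell RLuc substrate, lum read at 1-1.5 h.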

[5] = Cell Viability - BJ (AID 421); details: BJ fibroblast viability, qHTS;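 also: potency is read from the fitted curve at half-maximal effect; cells exposed to compound for 40 hours at 37 °C before readout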
Outline: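 Luminescent ATP signal (CellTiter-Glo, 20 min at room temperature) served as the read-out of viable BJ cells after 40 hours of compound treatment. Responses were scaled between DMSO and 100 uM tamoxifen, and AC50 values were obtained by Hill modeling.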

[6] = Cell Viability - Jurkat (AID 426;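 active = dose-dependent loss of cell ATP signal giving a full or clear fitted curve, ranked by lower potency value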;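 also: potency is read from the fitted curve at half-maximal effect; cells exposed to compound for 40 hours at 37 °C before ATP read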); details: qHTS
Outline: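 Seed 5000 Jurkat E6-1 cells/well; add compound; incubate 40 hr at 37 °C; add CellTiter-Glo; wait 20 min at room temperature; read luminescence. Fit concentration-response with Hill equation for AC50.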

[7] = Cell Viability - Hek293 (AID 427;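 active = compounds whose dose-response curve shows a full or clear partial loss of cell viability, called from curve shape rather than a numeric limit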;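 also: potency is read from the fitted curve at half-maximal effect; cells exposed to compound for 40 hours at 37 °C before reading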); details: qHTS
Outline: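 Luminescent ATP read-out (CellTiter-Glo, 20 min RT) after 40 hr compound exposure at 37 °C in complete medium. Signal normalized to DMSO (basal) and 100 uM tamoxifen (100% inhibition); concentration-response fitted with the standard Hill equation to give AC50.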

[8] = Cell Viability - HepG2 (AID 433); details: qHTS;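 also: potency is read from the fitted curve at half-maximal effect; potency for ATP loss meaning cytotoxicity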
Outline: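 Read-out is luciferase-based quantitation of cellular ATP as a measure of viable HepG2 cells after 40 h treatment at 37 °C. Signal decrease is scaled between DMSO-only and 100 uM tamoxifen controls, with AC50 fitted by the Hill equation.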

[9] = Cell Viability - MRC5 (AID 434); details: MRC5 lung fibroblast viability, qHTS;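 also: potency is read from the fitted curve at half-maximal effect; cells exposed to compound for 40 hours at 37 °C; potency reflects cytotoxicity seen as loss of intracellular ATP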
Outline: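 qHTS cytotoxicity in human lung fibroblast MRC5 cells; 40 hr treatment, 37 °C; cellular ATP by luciferase luminescence; DMSO = 0%, 100 uM tamoxifen = 100% inhibition; Hill-fit AC50.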

[10] = Cell Viability - SK-N-SH (AID 435); details: SK-N-SH neuroblastoma cell viability qHTS;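 also: potency is read from the fitted curve at half-maximal effect; compound exposure lasted 40 h at 37 °C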
Outline: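 Luminescent ATP signal served as the viability read-out after 40 hours of compound treatment of human neuroblastoma SK-N-SH cells. Concentration-response data, scaled between DMSO and 100 uM tamoxifen, gave AC50 values by standard Hill modeling.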

[11] = qHTS Assay for Identification of Small Molecule Inducers of Hypoxia Response (AID 2120; active = well fitted curve in the direction sought with a large enough effect in the signal ratio, with a control signal flat, not every such curve was filed as active; the % refers to the signal ratio; also: 0% is about no effect); details: hypoxia response reporter cells, beta-lactamase ratio readout; series mostly up to 104 µM
Outline: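 Induction of beta-lactamase reporter activity was measured in CellSensor HRE-bla ME-180 cells after 17 h compound treatment at 37 degrees C, using CCF4 substrate and the 460nm/530nm emission ratio to derive AC50 values.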

[12] = qHTS assay for small molecule agonists of retinoid X receptor alpha signaling (AID 588544); details: HEK293T RXRa-UAS-bla, beta-lactamase reporter, 18 h; 530 nm emission;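 as to activation: 0% = DMSO basal wells and 100% = reference agonist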
[13] = target: Retinoic acid receptor RXR-alpha (Homo sapiens) (UniProt P19793); assay: as above; details: HEK293T RXRa-UAS-bla, beta-lactamase reporter, 18 h; series mostly up to 76.7 µM
Retinoic acid receptor RXR-alpha (Homo sapiens), sequence (P19793 whole entry, looked up): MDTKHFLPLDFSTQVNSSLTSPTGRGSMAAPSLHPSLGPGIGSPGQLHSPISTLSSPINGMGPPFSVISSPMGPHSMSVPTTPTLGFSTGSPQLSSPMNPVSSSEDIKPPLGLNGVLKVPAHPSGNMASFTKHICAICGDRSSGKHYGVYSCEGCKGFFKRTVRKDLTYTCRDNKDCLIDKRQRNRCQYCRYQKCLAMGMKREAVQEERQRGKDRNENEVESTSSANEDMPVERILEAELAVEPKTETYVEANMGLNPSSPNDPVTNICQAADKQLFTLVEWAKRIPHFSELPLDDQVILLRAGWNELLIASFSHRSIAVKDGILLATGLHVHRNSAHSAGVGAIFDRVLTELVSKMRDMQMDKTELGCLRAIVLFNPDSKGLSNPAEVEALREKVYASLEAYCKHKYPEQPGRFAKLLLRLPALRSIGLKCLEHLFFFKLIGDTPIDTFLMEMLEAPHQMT

[14] = qHTS assay for small molecule antagonists of retinoid X receptor alpha signaling (AID 588546; active = well fitted inhibition curve with a large enough effect in the signal ratio, with a control signal flat, not every such curve was filed as active; the % refers to the signal ratio;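 also: cells stimulated with 9-cis-retinoic acid as agonist; % is scaled to controls: 0 for no effect and ±100 for the full control effect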); details: HEK293T RXRa-UAS-bla, beta-lactamase ratio, antagonist mode; measured here: W530 green channel, cytotoxicity proxy
Outline: (§1)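 Beta-lactamase reporter inhibition, read as CCF4 fluorescence ratio (ex 405, em 460/530 nm) after 2 h at RT. HEK293T UAS-bla cells, 2500/well, were stimulated with 9-cis-RA at 500 or 100 nM final alongside test compound for 18 h at 37 C.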

[15] = target: Retinoic acid receptor RXR-alpha (Homo sapiens) (UniProt P19793); assay: as above; details: HEK293T RXRa-UAS-bla, beta-lactamase ratio, antagonist mode
Outline: as §1

[16] = qHTS assay for small molecule agonists of the antioxidant response element (ARE) signaling pathway measured by Nrf2-dependant transcriptional activity (AID 720636; active = well fitted curve in the direction sought with a large enough effect in the repeat runs; an effect the other way counts as inactive or inconclusive; also: % of control where 0% means no effect); details: ARE-luc HepG2, Nrf2 luciferase reporter, 16 h; series mostly up to 92.4 µM
Outline: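 Quantitative HTS format in HepG2 cells stably expressing an ARE-luciferase reporter; 16 hr compound treatment at 37 C, luciferase signal detected with ONE-Glo.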

[17] = qHTS assay for cell viability of HEK293 cells (AID 743288; active = well fitted curve in the direction sought with a large enough effect; an effect the other way counts as inactive or inconclusive; also: % is scaled to controls: 0 for no effect and ±100 for the full control effect; nearly all actives have a fitted effect of over 50% in size); details: ATP luminescence (CellTiter-Glo), 18 h; max response: stronger effect = lower value
Outline: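 HEK293 parental, 2,000 cells/well; ≥5 h pre-incubation 37 C; pintool compound addition; 18 h, 37 C; CellTiter-Glo 30 min RT; luminescence read.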

[18] = target: Ubiquitin carboxyl-terminal hydrolase 1 (Homo sapiens) (UniProt O94782); assay: Inhibitors of USP1/UAF1: Pilot qHTS (AID 504865; active = well fitted curve in the direction sought with a large enough effect; an effect the other way counts as inactive or inconclusive; also: nearly all actives have a fitted effect of over 35% in size; also: potency is read from the fitted curve at half-maximal effect); details: purified USP1/UAF1, Ub-rhodamine cleavage fluorescence; series mostly up to 114 µM
Ubiquitin carboxyl-terminal hydrolase 1 (Homo sapiens), sequence (O94782 whole entry, looked up): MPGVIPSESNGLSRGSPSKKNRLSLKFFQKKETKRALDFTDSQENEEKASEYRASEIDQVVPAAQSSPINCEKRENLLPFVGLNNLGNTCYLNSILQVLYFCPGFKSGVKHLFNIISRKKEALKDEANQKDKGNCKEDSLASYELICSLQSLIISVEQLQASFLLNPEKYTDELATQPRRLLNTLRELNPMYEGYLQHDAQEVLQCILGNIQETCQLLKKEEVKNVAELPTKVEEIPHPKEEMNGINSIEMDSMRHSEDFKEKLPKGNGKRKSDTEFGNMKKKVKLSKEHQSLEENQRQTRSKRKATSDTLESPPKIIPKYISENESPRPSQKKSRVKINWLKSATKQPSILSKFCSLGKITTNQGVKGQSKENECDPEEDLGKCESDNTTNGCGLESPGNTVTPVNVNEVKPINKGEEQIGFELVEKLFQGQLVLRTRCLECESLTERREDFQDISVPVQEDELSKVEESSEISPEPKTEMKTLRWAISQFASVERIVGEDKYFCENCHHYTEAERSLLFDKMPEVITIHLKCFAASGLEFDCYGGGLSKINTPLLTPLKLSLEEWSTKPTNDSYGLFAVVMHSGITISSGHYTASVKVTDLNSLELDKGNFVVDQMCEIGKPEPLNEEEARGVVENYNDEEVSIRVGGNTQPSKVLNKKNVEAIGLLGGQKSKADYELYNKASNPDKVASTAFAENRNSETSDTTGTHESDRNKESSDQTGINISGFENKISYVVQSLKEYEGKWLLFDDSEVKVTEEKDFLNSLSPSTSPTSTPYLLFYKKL
Outline: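 In 50mM HEPES pH 7.8 containing 0.5mM EDTA, 1mM TCEP, 0.1 mg/ml BSA and 0.01% Tween-20, 1nM USP1/UAF1 is exposed to compound for 15 min, then Ub-Rho (150nM final) is added and fluorescence is read over time.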

[19] = target: Furin (Homo sapiens) (UniProt P09958); assay: Furin counterscreen qHTS for Zika virus inhibitors (AID 1347149; active = well fitted curve in the direction sought with a large enough effect; an effect the other way counts as inactive or inconclusive;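 also: purified recombinant full-length human furin enzyme at 5 nM; fluorescence gain from furin cutting a BOC-RVRR-AMC peptide substrate over 15 min; top concentration of the series differs between compounds; plate controls were no-inhibitor control for no effect and no-enzyme control for full effect; nearly all actives have a fitted effect of over 70% in size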); details: furin enzymatic counterscreen, fluorogenic substrate; series mostly up to 57.5 µM
Furin (Homo sapiens), sequence (P09958 whole entry, looked up): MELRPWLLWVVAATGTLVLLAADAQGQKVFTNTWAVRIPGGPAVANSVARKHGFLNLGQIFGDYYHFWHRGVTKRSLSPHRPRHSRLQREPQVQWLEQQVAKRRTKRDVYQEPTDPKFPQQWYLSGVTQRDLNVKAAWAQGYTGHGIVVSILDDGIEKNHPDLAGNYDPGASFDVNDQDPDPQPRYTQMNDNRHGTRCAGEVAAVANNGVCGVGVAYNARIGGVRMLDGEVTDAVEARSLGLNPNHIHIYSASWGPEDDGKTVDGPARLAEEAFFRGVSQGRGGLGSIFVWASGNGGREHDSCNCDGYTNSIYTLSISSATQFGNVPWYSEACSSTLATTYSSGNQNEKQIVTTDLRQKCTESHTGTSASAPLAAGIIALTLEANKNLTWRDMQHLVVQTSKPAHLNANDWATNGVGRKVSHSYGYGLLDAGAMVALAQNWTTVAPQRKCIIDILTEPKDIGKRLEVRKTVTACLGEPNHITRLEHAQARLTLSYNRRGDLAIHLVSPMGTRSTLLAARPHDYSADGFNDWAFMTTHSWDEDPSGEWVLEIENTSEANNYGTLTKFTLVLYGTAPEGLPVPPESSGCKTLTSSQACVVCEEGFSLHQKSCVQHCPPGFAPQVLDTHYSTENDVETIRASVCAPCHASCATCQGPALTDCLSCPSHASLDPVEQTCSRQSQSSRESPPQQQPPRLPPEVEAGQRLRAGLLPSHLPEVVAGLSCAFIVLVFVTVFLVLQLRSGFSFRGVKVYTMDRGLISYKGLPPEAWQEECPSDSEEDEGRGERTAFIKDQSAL
Outline: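 Fluorogenic cleavage of BOC-RVRR-AMC (2 microM final, Km ~15 µM) was monitored (ex 340, em 450 nm) at 37C after 15 min RT preincubation of 5 nM furin with compounds in HEPES pH 7.0 buffer with CaCl2 and Triton X-100. Percent inhibition was fitted to a 4-parameter Hill curve.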

[20] = tested on: Zika virus NS2B-NS3 protease (unlinked); assay: Optimization of GU AMC qHTS for Zika virus inhibitors: Unlinked NS2B-NS3 protease assay (AID 1347151; active = well fitted curve in the direction sought with a large enough effect; an effect the other way counts as inactive or inconclusive;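 also: 0% = no-inhibitor control and -100% = no-enzyme control; nearly all actives have a fitted effect of over 80% in size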); details: recombinant ZIKV NS2B-NS3 protease, fluorogenic AMC substrate; series mostly up to 52.5 µM
Outline: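 Unlinked protease (25 nM final); buffer 10 mM Tris-HCl pH 8.0 + 0.01% Tween 20; AMC substrate; 15 min RT, dark; Δfluorescence normalized to no-inhibitor/no-enzyme controls; 4-parameter Hill fit.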

C[C@@H]1Cc2c(Cl)cc(C(=O)N[C@@H](Cc3ccccc3)C(=O)O)c(O)c2C(=O)O1
active: Potency [1] 44.7 µM | Potency [2] 0.891 µM | Potency [3] 39.8 µM

CC(C)=CCC[C@]1(C)C=Cc2c(O)c3c(c(CC=C(C)C)c2O1)O[C@]12C(=C[C@@H]4CC1C(C)(C)O[C@@]2(C/C=C(/C)C(=O)O)C4=O)C3=O
active: Potency [4] 2.94 µM

O=Cc1ccccc1
-3.83%: max response [14]
10.9%: max response [12]
inactive: Potency [5] > 92 µM | Potency [6] > 92 µM | Potency [7] > 92 µM | Potency [8] > 92 µM | Potency [9] > 92 µM | Potency [10] > 92 µM | outcome [11] | activation [1] -1.64% | Potency [3] | outcome [13] | max response [15] 10.9% | Potency [16] | max response [17] -12%

Oc1cc[c]([Hg][Cl])cc1
active: Potency [18] 50.1 µM

CCN(CC)/[N+]([O-])=N/O
inactive: Potency [18]

OCCN(CCO)CCO
-6.39%: max response [12]
inactive: outcome [13] | max response [15] -4.54% | Potency [16] | max response [17] -0.515%
-16.2%: max response [14]

CCOc1cc(C=O)ccc1O
0.367% and -12.6%: max response [14]
11.5%: max response [12]
inactive: Potency [5] > 92 µM | Potency [6] > 92 µM | Potency [7] > 92 µM | Potency [8] > 92 µM | Potency [9] > 92 µM | Potency [10] > 92 µM | outcome [11] | Potency [2] | Potency [3] | outcome [13] | max response [15] 1.38% and 4.11% | Potency [16] | max response [17] -8.41% and -7.59%

C[C@@H]1[C@@H]2Cc3ccc(O)cc3[C@@]1(C)CCN2CCc1ccccc1
inactive: Potency [19] | outcome [20]

COC(=O)c1ccccc1C(=O)OC
-2.9%: max response [14]
inactive: Potency [5] > 92 µM | Potency [6] > 92 µM | Potency [7] > 92 µM | Potency [8] > 92 µM | Potency [9] > 92 µM | Potency [10] > 92 µM | outcome [11] | activation [1] -0.299% and -2.92% | Potency [2] | outcome [13] | max response [15] 2.81% | Potency [16] | max response [17] -1.85% and 5.33%
-8.66%: max response [12]

Cc1ccc2c(c1)[C@]13CCCC[C@@H]1[C@H](C2)N(C)CC3
inactive: Potency [19] | outcome [20]

CN1CC[C@@]23CCCC[C@@H]2[C@@H]1Cc1ccc(O)cc13
inactive: Potency [19] | outcome [20] | Potency [4]

C[N+](C)(C)CC(=O)[O-]
inactive: Potency [18]

Clc1ccc([C@@H]2C[C@H]3CC[C@@H]2N3)cn1
inactive: Potency [18]

C[C@H]1[C@H]2Cc3ccc(O)cc3[C@]1(C)CCN2CCc1ccccc1
inactive: Potency [19] | outcome [20]
active: Potency [4] 47.5 µM
